# Results published in publication PMC7819943, “Rice protein-binding microarrays: a tool to detect cis-acting elements near promoter regions in rice”.
# Over roughly 68,000 sequences, “fluorescence intensity (a.u.)” has its median near 9,100; the highest 2% begin near 16,000. What follows is part of a selection rich in the highest values, with near analogues and random picks from the rest.
# Target: OsWRKY34 (Oryza sativa, UniProt Q0JBA9 1-250)
# Test: protein-binding microarray (RPBM); PBS, 2% BSA, 51.3 ng/ul salmon testes DNA, 50 uM zinc acetate, 200 nM TF, 25 C, 1 h; high values mean tight binding
# Conditions: protein: recombinant; tags: N-terminal polyhistidine and DsRed monomer fusion (pET32a); label: CyDye5-dUTP incorporated in the synthesized complementary strand; 3' TTTTT single-stranded linker to array surface; dsDNA, one strand shown
# In short: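 Binding signal here means per-feature fluorescence intensity in arbitrary units. The values were read on an Axon 4000B scanner after a custom Agilent array, double-stranded by primer extension with Cy5-dUTP, was incubated with 200 nM protein at 25 °C for 1 h in PBS with 2% BSA, salmon testes DNA and 50 µM zinc acetate, then washed. The proteins were transcription factors with an N-terminal polyhistidine tag and DsRed, expressed in E. coli BL21-CodonPlus and purified on Ni–NTA.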
# Chain of OsWRKY34 (Q0JBA9 entry or part of it): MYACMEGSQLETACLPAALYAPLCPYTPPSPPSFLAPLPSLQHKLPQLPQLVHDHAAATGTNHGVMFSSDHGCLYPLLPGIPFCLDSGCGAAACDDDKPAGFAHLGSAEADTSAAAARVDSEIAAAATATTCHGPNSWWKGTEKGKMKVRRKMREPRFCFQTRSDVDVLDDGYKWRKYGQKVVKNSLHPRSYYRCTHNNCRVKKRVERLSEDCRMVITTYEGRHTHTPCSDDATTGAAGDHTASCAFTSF
row,Sequence,binding signal
1,GCGTCGCCTGCCGCCTCCGCTTCCGCTCCACTCCGCTTCGCGGAGTCACCTAGTGCAG,12000 fluorescence intensity (a.u.)
2,TATCTTTTTCTTTTTGGAGGTTTCGTTTTCTCTTGGTCAACGGAGTCACCTAGTGCAG,10400 fluorescence intensity (a.u.)
3,TCCCTCCCGTCTCGTCTCCGCTCATTGCGCCATCTCGCGCCGGAGTCACCTAGTGCAG,8660 fluorescence intensity (a.u.)
4,GATTTAGTTTTAGTTTTTGTTTTTTTCCCACTTGGTTCTTCGGAGTCACCTAGTGCAG,9450 fluorescence intensity (a.u.)
5,GATCATCTGGTGGTGTGTTCTACGGGTTGCAGCTTCTTTCCGGAGTCACCTAGTGCAG,10600 fluorescence intensity (a.u.)
6,GGCTGCCCGCTCCTACATCCACATGCATGCTTCACACTGCCGGAGTCACCTAGTGCAG,8330 fluorescence intensity (a.u.)
7,TACTATTTTTTCTCGTATTCATTATTTTGTGCATTATTTTCGGAGTCACCTAGTGCAG,17200 fluorescence intensity (a.u.)
8,ATAGTCATTTATTTTGTGCTCTCGTATTTTTTTTCTGTTTCGGAGTCACCTAGTGCAG,9540 fluorescence intensity (a.u.)
9,CCCACATCAAAACCTTGAATTTTCACAGTTTCTTGCATTTCGGAGTCACCTAGTGCAG,9890 fluorescence intensity (a.u.)
10,CTGAGTTCTGTATTGGATCAGCTTCATGTTATCGGCATCACGGAGTCACCTAGTGCAG,8450 fluorescence intensity (a.u.)
11,TCCCTAAAATTTTTCACCCTTTCACATTAAACGTTTAACACGGAGTCACCTAGTGCAG,11400 fluorescence intensity (a.u.)
12,GATTGAGTGTGCCCGTGTGAGATAGAATCTTTTTGCCCTTCGGAGTCACCTAGTGCAG,8930 fluorescence intensity (a.u.)
13,AACATTTATTTCCATATCTTCATATATGGTTCCATATGAACGGAGTCACCTAGTGCAG,8400 fluorescence intensity (a.u.)
14,ATCAAACCACTTCCATCTCTCAATTCTCAAGCACACACACCGGAGTCACCTAGTGCAG,8310 fluorescence intensity (a.u.)
15,GGTACTCTCTTCGTTTTTAGTATACGACGCCGTTGACTTTCGGAGTCACCTAGTGCAG,16000 fluorescence intensity (a.u.)
16,TTCCGGCCCGCGTTCTTTTTGAAGTCCAGTTTACGTCCTTCGGAGTCACCTAGTGCAG,10800 fluorescence intensity (a.u.)
17,GTTGACTTTTTGATTAACGTTTGACCATTCGTTTTATTCACGGAGTCACCTAGTGCAG,9480 fluorescence intensity (a.u.)
18,CACAATAGACCACCCGAAACCACATCTTCAACACTTCAATCGGAGTCACCTAGTGCAG,8530 fluorescence intensity (a.u.)
19,TTAAATAAGACAAATGGTCAAACATGTGCTAAAAAGTCAACGGAGTCACCTAGTGCAG,10600 fluorescence intensity (a.u.)
20,TACCCACACCGATCTGCCGCTGCCCAGTTCCACCTACTTTCGGAGTCACCTAGTGCAG,16800 fluorescence intensity (a.u.)
21,TACCTCATTCCCTAAATGTTTGACGCCGTTGACTTTTTTACGGAGTCACCTAGTGCAG,17500 fluorescence intensity (a.u.)

row,Sequence,binding signal
1,ATGGTCAAACATGTGCTAAAAAGTCAACGGTGTCAAACATCGGAGTCACCTAGTGCAG,17700 fluorescence intensity (a.u.)
2,CTCCCGCCGCGACTCGCCGCCGCGCGCGGCATCTCCGGCCCGGAGTCACCTAGTGCAG,8820 fluorescence intensity (a.u.)
3,TTCATTCATATGGTGTAACTTTTTGTCGCTGTAGGATCGCCGGAGTCACCTAGTGCAG,8130 fluorescence intensity (a.u.)
4,CGGCGTCTCTACCTCTACGAATCAGGTCAGGCTTCGATCCCGGAGTCACCTAGTGCAG,8380 fluorescence intensity (a.u.)
5,CACCGTGTCGCTCTCTCTCGTCGTCTCCGCCTCCGGCTTCCGGAGTCACCTAGTGCAG,19600 fluorescence intensity (a.u.)
6,TCCACCCATCGTTCTCATGACCTGCCAACCCCATCCCAGCCGGAGTCACCTAGTGCAG,10000 fluorescence intensity (a.u.)
7,CTGTATGGCCACCGTCGCAGCTCGTCCTACACGTTTCTCACGGAGTCACCTAGTGCAG,10600 fluorescence intensity (a.u.)
8,ATGCGTGTGGTTCTCCTGTCCGTTCTGTCATTTGGGTTTTCGGAGTCACCTAGTGCAG,20000 fluorescence intensity (a.u.)
9,CTGTTACTTCACAGTTATTTTTGTTGGGTGGGGACGTGGGCGGAGTCACCTAGTGCAG,12600 fluorescence intensity (a.u.)
10,GACGGGCGGCGGTGGGGCTGACGCGGGCGACGGAGGGGCTCGGAGTCACCTAGTGCAG,11500 fluorescence intensity (a.u.)
11,CTTATCTCTCTCGTTTTCCACGCACACGTTTTTCAAACCGCGGAGTCACCTAGTGCAG,8940 fluorescence intensity (a.u.)
12,TGCCTAGATGAATACTGCATGTTTTTTTTTTGTTTGATTTCGGAGTCACCTAGTGCAG,9620 fluorescence intensity (a.u.)
13,GGGGCGGAAACGGGCGAGGGAGGCGCGGGGAGGGTTTAAACGGAGTCACCTAGTGCAG,22600 fluorescence intensity (a.u.)
14,TTGGGTTGGGTCTTGGGTTTGGTGGTTTGAATTTGGTGTGCGGAGTCACCTAGTGCAG,13100 fluorescence intensity (a.u.)
15,TTGCTAAAAAGTCAACGGTGTCAAATATTTCGAAACGGAGCGGAGTCACCTAGTGCAG,12300 fluorescence intensity (a.u.)
16,ACATTGGGTTGGAGTGGATTATTTTTTTCCTTTGTTTTCCCGGAGTCACCTAGTGCAG,14200 fluorescence intensity (a.u.)
17,TTTTTTTTCTGTTAGTACTGTTTTTGGTCCAAACATCTTTCGGAGTCACCTAGTGCAG,8180 fluorescence intensity (a.u.)
18,CTCGTGCTGCTTCCACCCCTCCCTCGTCGCCTTGCCAGTTCGGAGTCACCTAGTGCAG,9440 fluorescence intensity (a.u.)
19,TTTTTTGGTTGTTGATATGATGTTCTTTTTTCCTCATTCTCGGAGTCACCTAGTGCAG,8990 fluorescence intensity (a.u.)
20,TCTTCCCGCCTTTTTTTTCTTTGTTATTTTTCTTTTTTTTCGGAGTCACCTAGTGCAG,18000 fluorescence intensity (a.u.)
21,GGTTTTTCCTAGTTTTGAGATTTACGTGCTATTTTGTGAACGGAGTCACCTAGTGCAG,8950 fluorescence intensity (a.u.)
